Reference: PubChem BioAssay (NCATS)
Inconclusive results are not listed. Entries that show only a call come without a potency. The source made the active and inactive calls. Calls come from the whole dose curve; as a rule, active = well fitted cell-killing curve with a large enough effect; inconclusive = small, poorly fitted or top-dose-only effect; inactive = flat fitted curve, though single readings scatter.

assay: Cell Viability - LYMP2-026 (AID 989); conditions: LYMP2-026 lymphoblastoid cell viability, qHTS; series mostly up to 92.2 µM; note: nearly all actives have a fitted effect of over 50% in size
Summary of the method: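 qHTS cytotoxicity: 2500 cells/well, 5 hr 37 C, compound 24 hr 37 C, CellTiter-Glo 30 min RT, luminescence. Tetraoctylammonium bromide positive control. AC50 via standard Hill fit.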
Potency is the fitted concentration of half-maximal effect.

| SMILES | Potency |
| --- | --- |
| CCCCCCc1ccc(-c2ccc(C#N)cc2)cc1 | inactive |
| Nc1cnn([C@@H]2O[C@H](CO)[C@@H](O)[C@H]2O)c(=O)n1 | inactive |
| CCCCCCCCOc1ccc(C(=O)O)cc1 | inactive |
| Oc1c(Cl)cc(Cl)c(Cl)c1Cl | inactive |
| CC(C)OCC1CO1 (stereo not given) | inactive |
| C/C(Cl)=C/CCl | inactive |
| CCCCNCC | inactive |
| O=c1[nH]ncc2ccccc12 | inactive |
| c1ccc(COCc2ccccc2)cc1 | inactive |
| O=[N+]([O-])c1cccc(I)c1 | inactive |
| c1ccc2c(c1)ccc1ccccc12 | inactive |
| Nc1ccc(N=Nc2ccccc2)c(N)c1 | inactive |
| Cc1ccc(C(=O)O)cc1[N+](=O)[O-] | inactive |
| COc1ccc([N+](=O)[O-])cc1N | inactive |
| OCC(CO)(CBr)CBr | inactive |
| Nc1cc(C(=O)O)c(O)c(S(=O)(=O)O)c1 | inactive |
| Oc1ccc2c(c1)OCO2 | inactive |
| c1ccncc1 | inactive |
| CC(=O)OC1CC(C)OC(C)O1 (stereo not given) | inactive |
| O=C(OCc1ccccc1)c1ccccc1O | inactive |
| C/C=C/C=C/C=O | 39.8 µM (active) |
| CCN(CC)c1ccc2c(C)cc(=O)oc2c1 | inactive |
| c1c[nH]cn1 | inactive |
| c1ccc(SCCSc2ccccc2)cc1 | inactive |
| O=C(O)/C=C/c1ccc(/C=C/C(=O)O)cc1 | inactive |
| CCCCOC(=O)COc1ccc(Cl)cc1Cl | inactive |
| CC(=O)OC(C(=O)c1ccccc1)c1ccccc1 (stereo not given) | inactive |
| CCCCCCN | inactive |
| CC(=O)Nc1cccc(C)c1 | inactive |
| CCC(Cl)CC(Cl)C(Cl)C(Cl)C(Cl)C(C)Cl (stereo not given) | inactive |
